CSC inhib: cancer stem cell inhibition; cancer stem cell-like cells viability, luminescence; inhibition, % at 7.5 µM; 300,000 compounds, 1.1% hits; in the data active = inhibition above about 75%; inconclusive = no clear call, values can overlap the other calls; tested in HMLE shEcad cells
Mdm2 MdmX PPI: human Mdm2/MdmX binding inhibition; O15151+Q00987; SaOS-2 split-luciferase Mdm2/MdmX complementation, luminescence; inhibition, % at 8 µM; 330,000 compounds, 3% hits; AID 485346;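 active = inhibition of at least 50% at 8 µM in the primary screen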
Target sequence (O15151 whole entry, looked up): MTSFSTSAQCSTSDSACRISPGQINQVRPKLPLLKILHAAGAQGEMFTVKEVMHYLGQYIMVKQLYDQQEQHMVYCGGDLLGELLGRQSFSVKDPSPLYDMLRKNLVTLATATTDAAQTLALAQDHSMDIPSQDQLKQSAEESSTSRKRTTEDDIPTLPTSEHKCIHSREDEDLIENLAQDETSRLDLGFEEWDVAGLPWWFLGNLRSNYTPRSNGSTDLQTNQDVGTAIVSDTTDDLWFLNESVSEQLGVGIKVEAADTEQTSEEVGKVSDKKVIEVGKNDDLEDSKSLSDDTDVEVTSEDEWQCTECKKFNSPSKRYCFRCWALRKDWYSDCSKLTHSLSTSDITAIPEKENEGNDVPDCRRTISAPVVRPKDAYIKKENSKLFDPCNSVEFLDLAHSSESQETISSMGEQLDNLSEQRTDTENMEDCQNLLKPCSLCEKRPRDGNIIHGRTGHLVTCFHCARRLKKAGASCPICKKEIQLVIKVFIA
Target sequence (Q00987 whole entry, looked up): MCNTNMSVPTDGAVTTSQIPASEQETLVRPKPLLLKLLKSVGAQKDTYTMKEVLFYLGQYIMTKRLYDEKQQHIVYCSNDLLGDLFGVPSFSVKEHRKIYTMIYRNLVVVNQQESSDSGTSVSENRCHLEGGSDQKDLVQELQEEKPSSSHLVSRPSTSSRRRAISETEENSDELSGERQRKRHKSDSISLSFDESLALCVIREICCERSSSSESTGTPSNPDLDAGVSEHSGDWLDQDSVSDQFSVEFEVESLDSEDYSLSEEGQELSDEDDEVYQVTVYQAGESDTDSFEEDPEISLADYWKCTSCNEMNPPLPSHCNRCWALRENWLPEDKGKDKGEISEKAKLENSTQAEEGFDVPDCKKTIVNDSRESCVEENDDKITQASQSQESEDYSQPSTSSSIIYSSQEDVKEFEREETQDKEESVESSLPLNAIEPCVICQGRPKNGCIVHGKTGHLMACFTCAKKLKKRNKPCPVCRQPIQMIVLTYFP
GRIN3A LBD mod: modulates the human NR3A ligand-binding domain. 340,000 compounds, 2.5% hits. NR3A LBD differential scanning fluorimetry, Tm shift; 0% = protein alone, 100% = glycine-bound protein. AID 1259313. Tm shift relative to glycine control, % at 25 µM;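 active = melting temperature shift of at least 10% of the positive control shift, at one fixed dose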
MPTP block: permeability transition pore inhibition. isolated mouse mitochondria, Ca2+ swelling absorbance, 30 min. inhibition, % at 10 µM. 360,000 compounds, 1.4% hits;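 active = inhibition of 50% or more, scaled per plate between neutral and stimulator controls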;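 also: 0% = DMSO wells given calcium and 100% = 1 mM EGTA wells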
Beta cell apopt: beta cell apoptosis inhibition | INS-1E cytokine-induced death, ATP luminescence, 48 h; percent of positive-control rescue, neutral wells zero | protection from apoptosis, % (concentration not given with the values) | 300,000 compounds, 0.8% hits;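 active = Every replicate reaches about 75%, or at least half do and their mean reaches it too, limit read from the data; inconclusive = At least half of replicates reach the limit but their mean does not; inactive = Under half of replicates reach the limit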;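 also: 0% = cytokine-treated negative control wells and 100% = positive control rescue; higher means more ATP so stronger rescue from cytokine killing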
SKKanGAS inh: inhibitors of SKKanGAS S. pyogenes growth in kanamycin (SK-promoter or general growth effect); BacTiter-Glo, 6 h; inhibition, % at 7.5 µM; 300,000 compounds, 1.3% hits;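 active = mean replicate score, as percent of positive control median, at least 50; inconclusive = mean below 50 but one replicate at or above 50; inactive = mean and every replicate below 50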;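 also: strain carries kanamycin resistance gene driven by streptokinase promoter and grows in 40 µg/ml kanamycin; loss of luminescence reflects streptokinase promoter inhibition or plain growth inhibition; 0% = median of DMSO wells and 100% = positive control at its reference dose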
Mdm2 MdmX conf: human Mdm2/MdmX binding inhibition, confirmed | shares compounds with Mdm2 MdmX PPI | AID 489028 | luminescent assay | inhibition, % at 8 µM | 10,000 compounds, 55% hits; in the data active = inhibition above about 40%
FLuc counter: inhibits full-length luciferase, flagging false Mdm2/MdmX hits | inhibition, % at 8 µM | shares compounds with Mdm2 MdmX PPI | SaOS-2 full-length luciferase counterscreen, luminescence | 6,200 compounds, 77% hits | AID 504607;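 active = mean inhibition at 8 µM reaching about 37%, which flags the compound as non-specific, limit read from the data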;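 also: p53-null SaOS-2 cells with luciferase driven by a doxycycline-inducible promoter; compound on cells about two nights before reading with doxycycline added after day one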
* = called active by the depositor; ? = inconclusive; . = no result given. Shown are actives, neighbours in structure and some others; about 6.9% of the full set was active somewhere.

SMILES	CSC inhib	Mdm2 MdmX PPI	GRIN3A LBD mod	MPTP block	Beta cell apopt	SKKanGAS inh	Mdm2 MdmX conf	FLuc counter
Cc1cccc(-n2cc(CNCCc3nc(C)cc(C)n3)c(-c3cccc(F)c3)n2)c1	20	47	-2	1	10	17	.	.
Cc1nn(Cc2ccc(Cl)cc2Cl)c(C)c1NC(=O)CCl	-6	78*	0	0	-9	-4	92*	62*
CC(Oc1ccc(F)cc1)C(=O)Nc1nc(-c2ccccn2)cs1 (centres undefined)	36	77*	-3	-2	20	107*	84*	36
CC(C)C[C@@]12C(=O)N(c3ccc(Br)cc3)C(=O)N1[C@H](c1ccc(Br)cc1)[C@@H]1C(=O)N(C(C)(C)C)C(=O)[C@@H]12	9	60*	3	0	11	5	70*	52*
C=CCNC(=S)N/N=C/c1ccc(-c2cc(Cl)ccc2Cl)o1	5	68*	0	-2	6	-9	11	.
N#CC1(NC(=O)Cn2ncc(Cl)c(Cl)c2=O)CCCCC1	-9	98*	-1	1	-13	-12	83*	30
O=S(=O)(c1ccccc1)c1nnn2c1nc(NC1CCN(Cc3ccccc3)CC1)c1cc(Cl)ccc12	0	100*	7	-2	20	12	36	52*
COc1cc(/C=C2\SC(N)=NC2=O)ccc1OCC(=O)Nc1ccc(C)cc1	9	57*	-12	0	5	11	-21	.
Cc1ccc(NC(=O)c2ccc(C)cc2)cc1	-6	-136	-11	2	-5	-1	.	.
O=C(/C=C/c1ccc2c(c1)OCO2)Nc1nc2ccc(F)cc2s1	43	73*	0	2	17	-3	-53	.
CCOC(=O)C1CCCN(C(=O)C(=O)c2cn(CC(=O)N3CCOCC3)c3ccccc23)C1 (centres undefined)	-1	22	-4	0	-3	0	.	.
CC(=O)NC(c1cc(Cl)c2cccnc2c1O)C(C)C (centres undefined)	42	66*	-7	-1	103*	.	43*	37*
CCc1nnc(NC(=O)C2CCN(c3ncnc4sc(C)c(C)c34)CC2)s1	-3	53*	4	2	-11	.	53*	81*
CCOC(=O)c1cc(-c2ccccc2)sc1NC(=O)COC(=O)c1ccc(Cl)c(S(N)(=O)=O)c1	18	54*	11*	0	5	2	82*	88*
COc1ccccc1N1CCN(S(=O)(=O)c2ccc(-c3cnc(C4CC4)o3)cc2)CC1	-3	26	2	-2	5	18	.	.
O=C1CC(c2cc(Br)ccc2F)c2cc3c(cc2N1)CCC3 (centres undefined)	82*	66*	3	0	40	-4	56*	95*
CC1(C(=O)NS(=O)(=O)c2cccc(Cl)c2)CCN1C(=O)Cc1cc(F)ccc1F (centres undefined)	.	.	.	0	.	.	.	.
CN(C)CCNC(=O)C(=O)Nc1ccc2c(c1)N(S(=O)(=O)c1cccs1)CCC2	22	51*	3	-1	1	2	72*	62*
O=C(Nc1ccc(F)cc1)N1CCc2ccccc2C1	13	-24	-2	-1	-2	4	.	.
O=C(Nc1cccc(-c2cn3ccccc3n2)c1)c1cc2ccccc2oc1=O	5	100*	1	-2	9	4	21	.
O=C1CCC(/C=C/c2ccccc2)=NN1Cc1ccccc1Cl	-6	16	-13	4	-9	-16	.	.
CC1(C(=O)NS(=O)(=O)Cc2cccc(Cl)c2)CCN1C(=O)c1cccc(F)c1 (centres undefined)	.	.	.	-1	.	.	.	.
COc1ccc(COc2ccc3c(C)cc(=O)oc3c2)cc1	10	-105	4	2	2	18	.	.
COc1cccc(Nc2nc(-c3sc(N)nc3C)cs2)c1	26	-31	-2	-2	-5	35	.	.
O=[N+]([O-])c1ccc(/C=N/Nc2ncccc2[N+](=O)[O-])s1	10	5	1	2	-38	12	.	.

Screens: PubChem, several laboratories
